Outcome data for 106 molecules are collected here from PubChem BioAssay AID449764 (Southern Research Specialized Biocontainment Screening …, 2010).

Out of some 2,300 compounds screened, about 1,700 (74%) were called active. No rule for the calls is given here. The set was probably picked from earlier hits. The list shows a part of the results. Entries with a potency or affinity are not part of this list.

A short description of this test: Confirmatory growth inhibition assay, Mycobacterium tuberculosis H37Rv, absence of glycerol (AID 449764).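 Also: growth read after 7 days of incubation.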 As to conditions: no glycerol; series mostly up to 100 µM.
As to `OCCN(/C=N/c1nc(-c2ccc(Br)cc2)cs1)CCO`, the molecule was classed as inactive. Under `CC(C)(C)n1c(O)c(C=Nc2ccc3c(c2)CCC3)c(=O)[nH]c1=O` stands “inactive”; under `CCOC(=O)c1c(/N=C/N(C)C)sc(/C=N/Nc2ccccc2)c1-c1ccccc1Cl`, “inactive”. `COCCn1c(-c2ccc(OC(F)(F)C(F)C(F)(F)F)cc2)nc2c1c(=O)[nH]c(=O)n2CC(C)C` (stereo unspecified): the result was inactive.

Regarding `COc1ccccc1N1C(=O)NC(=O)/C(=C/c2ccc([N+](=O)[O-])s2)C1=O`, the result was inactive. Under `N#CCCn1cc(/C=C2\NC(=S)N(c3ccccc3)C2=O)c(-c2ccc(-c3ccccc3)cc2)n1` stands “inactive”; under `CN1/C(=N\O)c2cccc3cccc1c23`, “inactive”; under `Cc1cc(OCc2nc3ccccc3s2)ccc1N`, “inactive”.

For `Cc1cc(O)c(/C=N/Nc2cccc(Cl)c2)c(=O)o1`, the call was inactive. As for `COc1ccc(-c2c(-c3cc(OC)cc(OC)c3)n(C)c3ccc(-c4ccn[nH]4)cc23)cc1`, the molecule was classed as inactive. Under `Nc1ccc(N=Nc2ccccc2)c(N)n1` stands “inactive”; under `CCC(C)OC(=O)C(C)Oc1ccc(-c2ccccc2)cc1` (stereo unspecified), “inactive”. Under `CC(=O)/C(=C\Nc1ccc(OCc2ccccc2)cc1)c1ccccc1` stands “inactive”; under `CC(=O)c1cccc(Nc2nc(-c3cccnc3)cs2)c1`, “inactive”; under `O=c1[nH][nH]c(-c2ccccc2O)c1C(C[N+](=O)[O-])c1cccc(Cl)c1` (stereo unspecified), “inactive”. As to `COc1cc2[nH]c(Cl)c([N+](=O)[O-])c2cc1OC`, the call was inactive. With `C#CCOC(=O)/C(=C/c1ccc(F)cc1)NC(C)=O` the entry was “inactive”; with `CN1[C@@H]2CC[C@H]1CC(OC(=O)[C@H](CO)c1ccccc1)C2` (stereo partly specified), “inactive”. With `CCOc1cc(/C=N\NC(=O)Cn2nc([N+](=O)[O-])cc2C)ccc1OCc1cccc2ccccc12` the entry was “inactive”; with `N#CC1=C(N)NC(SCC(=O)c2ccccc2)=C(C#N)C12CCCC2`, “inactive”. Under `CCOc1ccc2nc(/N=C/c3nc(-c4ccccc4)oc3O)sc2c1` stands “inactive”; under `COc1ccccc1/C=N/NC(=O)NC12CC3CC(CC(C3)C1)C2`, “inactive”; under `Nc1ccc(OCc2ccco2)cc1`, “inactive”. Take `Nc1cnc(-c2ccccc2)nc1Cl`: the outcome was inactive. Under `Cc1ccc(-c2ccc(/C=N/c3ncn[nH]3)o2)cc1Cl` stands “inactive”. Under `COc1ccc(-c2nc(C#N)c(N3CCc4ccccc4C3)o2)cc1OC` stands “inactive”; under `COc1ccc(NC(=O)C(=O)NCC(c2ccco2)N2CCc3ccccc3C2)cc1` (stereo unspecified), “inactive”.

Regarding `C=CCOc1ccc(/C=N/O)cc1Cl`, the result was inactive. As to `Cc1ccccc1C1C(C#N)=C2N=C(N)c3c(sc4c3CCCCC4)N2C2=C1C(=O)CC(C)(C)C2` (stereo unspecified), the molecule was classed as inactive.

On to `C[C@]12CCC(=O)C[C@@H]1CC[C@@H]1[C@@H]2CC[C@]2(C)C=CC[C@@H]12`, for which the outcome was inactive. As for `Cn1c(=S)c2[nH]c(SCCN3CCCC3)nc2n(C)c1=O`, the molecule was classed as inactive. Consider `CCCN(CC1CC1)C(=O)COC(=O)c1ccc2c(c1)C(=O)N(c1ccc(OCC)cc1)C2=O`, for which the molecule was called inactive. In the case of `CCOC(=O)c1ccc(N=C(CC)c2c(O)n(C)c(=O)n(C)c2=O)cc1`, the molecule was called inactive.

`CN(C(=O)COC(=O)/C=C/c1ccc(Cl)c(Cl)c1)c1c(N)n(Cc2ccccc2)c(=O)[nH]c1=O`: the molecule was called inactive. Consider `C=CCOc1ccc(/C=C/C(=O)OCC(=O)NCC2CCCO2)cc1` (stereo unspecified), for which the molecule was called inactive. Under `CC(C)c1ccc(-c2nn(-c3ccccc3)cc2C(=O)NCC2CCCO2)cc1` (stereo unspecified) stands “inactive”. Regarding `O=S(=O)(c1ccc(Cl)cc1)N1CCC(n2cnc3cc(C(F)(F)F)ccc32)CC1`, the outcome was inactive. With `O=C1NC(=Nc2ccccc2)S/C1=C\C=C\c1ccco1` the entry was “inactive”; with `CCCC(O)(CCC)C(=O)NNc1ccc(C)cc1`, “inactive”; with `CC(=O)N1C(Nc2ccc(Cl)cc2)CCN1c1ccccc1` (stereo unspecified), “inactive”. Take `CCOc1ccc(N=CNc2ccc(OCC)cc2)cc1`: the molecule was classed as inactive. With `Cc1ccc(C(=O)Nc2ccc3c4c(cccc24)CC3)cc1[N+](=O)[O-]`, the molecule was classed as inactive. On to `CCn1c(SCC(=O)Nc2nc3ccc(C)cc3s2)nc2c(c1=O)SC(C)C2` (stereo unspecified), for which the result was inactive. Take `Cc1cc(NC(=O)CCN2C(=O)C3C4C=CC(C4)C3C2=O)ccc1Br` (stereo unspecified): the outcome was inactive. With `Cc1ccc(-c2ccc(=O)n(CC(=O)N3CCN(c4cc(Cl)ccc4C)CC3)n2)cc1` the entry was “inactive”; with `CCOC(=O)c1ccc(N=Cc2c(O)c3ccccc3oc2=O)cc1`, “inactive”. With `O=C(CCC1CCCC1)c1c(O)c2ccccc2oc1=O`, the result was inactive.

In the case of `CCCCCCCCCCC[C@@H](C[C@@H]1OC(=O)[C@H]1CCCCCC)OC(=O)[C@H](CC(C)C)NC=O`, the outcome was inactive. As to `COc1cccc(/C=C/c2nc(C#N)c(NCC(C)C)o2)c1`, the result was inactive.

In the case of `O=C(O)Cc1c[nH]c2ccc(O)cc12`, the call was inactive. With `O=C1C(=O)c2ccccc2C(O)=C1C1CCC(c2ccc(Cl)cc2)CC1` (stereo unspecified), the outcome was inactive. `O=C1C(c2ccccc2)=[N+]([O-])c2ccccc21`: the result was inactive. Under `COc1ccc(N=C/C=C2/C=C(c3ccccc3)OC(C)(C)O2)cc1` stands “inactive”; under `CCCCOC(=O)c1ccc(O)cc1`, “inactive”; under `CCOc1ccc(/C=C/C2=Cc3c(sc(NC(=O)CSc4n[nH]c(N)n4)c3C#N)C(C)(C)C2)cc1`, “inactive”. With `Cc1ccc(C(=O)COC(=O)C2CC(=O)N(c3nc(-c4ccccc4)cs3)C2)cc1C` (stereo unspecified) the entry was “inactive”; with `Cc1cc(C)n2[nH]c(=O)c(N=Nc3cccc(C(F)(F)F)c3)c2n1`, “inactive”; with `O=c1ccn(-c2ccccc2)[nH]1`, “inactive”. With `Cc1[nH]n(-c2ccccc2)c(=S)c1C=NCCCN=Cc1c(C)[nH]n(-c2ccccc2)c1=S` the entry was “inactive”; with `Cc1c(O)c(=O)n(-c2ccccc2)n1C`, “inactive”; with `O=C(OCC(=O)C12CC3CC(CC(C3)C1)C2)c1ccc(O)cc1O`, “inactive”.

In the case of `CC(=O)NC1C(c2nc3ccccc3s2)=C(c2ccccc2)C(=O)N1c1ccc(C)cc1` (stereo unspecified), the result was inactive. For the molecule `CCc1ccc(N=CC23c4ccccc4C(c4ccccc42)C2C(=O)N(c4ccc(OC)cc4)C(=O)C23)cc1` (stereo unspecified), the result was inactive. For `COc1ccc(NCc2n[nH]nc2-c2ccccc2)cc1Cl`, the outcome was inactive. `C=CCSc1n[nH]c(-c2ccc(OCCCC)cc2)n1`: the outcome was inactive. Turning to `O=C(O)C1CC=CCC1C(=O)NNc1ccccc1` (stereo unspecified), the outcome was inactive. Under `CCOP(=O)(OCC)/C(=C/N1CCCCC1)NC(=O)c1ccccc1` stands “inactive”; under `CCOc1cc(C(=O)OCc2ccc(C(=O)OC)o2)cc(Br)c1OC`, “inactive”. Under `Cc1nc2cc(C(F)(F)F)ccc2n1C1CCN(Cc2nnnn2Cc2ccc3c(c2)OCO3)CC1` stands “inactive”; under `Cc1ccc(NC2Sc3ccccc3NC2=O)cc1Cl` (stereo unspecified), “inactive”; under `Cc1nc2sccn2c1-c1nc(-c2cc3ccccc3o2)cs1`, “inactive”. Under `Cc1ccc(-c2nnc(NCc3nc4ccccc4[nH]3)c3ccccc23)cc1S(=O)(=O)N1CCCCC1` stands “inactive”.

`Cn1ccnc1C(O)c1cc(C(C)(C)C)c(O)c(C(C)(C)C)c1` (stereo unspecified): the call was inactive. Consider `O=C(N/N=C/c1c(F)c(F)c(F)c(F)c1F)c1cccc(S(=O)(=O)N2CCOCC2)c1`, for which the molecule was classed as inactive. As to `COc1ccc(NC(=O)c2oc3ccc(S(=O)(=O)N4CCOCC4)cc3c2C)cc1`, the molecule was called inactive.

With `CC(C)(C)c1ccc(C2C3=C(CCCC3=O)NC3=C2C(=O)c2ccccc23)cc1` (stereo unspecified), the molecule was called inactive. Under `CC(C(=O)NC(=O)NC1CCCCC1)N(C)CC(=O)Nc1ccc(F)c(F)c1F` (stereo unspecified) stands “inactive”. With `Cc1ccccc1C(=O)Nc1ccc(-c2nc3ccc(C(=O)c4ccccc4)cc3[nH]2)cc1`, the call was inactive. As to `ClC1=C(Cl)C(Cl)=C(Cl)C1=C/C=C/c1ccccc1`, the molecule was called inactive. With `CC(C)c1ccc2[nH]c(O)c(N=NC(=O)c3ccc(CSc4nncn4C)cc3)c2c1` the entry was “inactive”. `CCOc1ccc(NC(=O)CSc2cn[nH]n2)cc1`: the result was inactive.

Turning to `COC(=O)c1ccc(CSc2nc3cc(Cl)ccc3o2)cc1`, the result was inactive. Under `CCOC(=O)c1ccc(N=C2SC(C(=O)Nc3ccc(C(=O)O)cc3)CC(=O)N2Cc2cccs2)cc1` (stereo unspecified) stands “inactive”; under `CCC(C)Nc1nc2c(C)cccn2c(=O)c1C=Nc1ccc(OC)cc1` (stereo unspecified), “inactive”. Under `COc1ccc(NC2(c3ccc(Cl)cc3)C(=O)c3ccccc3C2=O)cc1` stands “inactive”; under `COc1ccc(C(=O)NNc2ccccc2)cc1OC`, “inactive”. For the molecule `CC(C)C(=O)Nc1cccc(-c2nc3ccccc3c(=O)o2)c1`, the molecule was classed as inactive. `Cn1c(=O)c2cc(NCc3ccccc3)nnc2n(C)c1=O`: the molecule was called inactive. Regarding `Cc1ccc(C(=O)N2N=C(CC(C)C)CC2(O)C(F)(F)F)o1` (stereo unspecified), the molecule was classed as inactive. Take `CCOc1ccc(C2=Nc3ccc(Br)cc3C(c3ccc(N4CCOCC4)cc3)=NN2)cc1`: the call was inactive. `CCOc1ccc(N2CCc3c(C)nc(SC)nc32)cc1`: the molecule was classed as inactive.

Take `Cc1nc(Nc2ccc(Cl)c(Cl)c2)sc1C(=O)Nc1ccccc1`: the result was inactive. With `Cc1ccc(NC(=O)c2ccc(CSc3nnc(C)s3)cc2)c(C)c1` the entry was “inactive”; with `CCCCN(CC)c1nc(N)c2c(N)nc(OCC)cc2c1C#N`, “inactive”; with `CC(C)C[C@H]1C(=O)N2CCC[C@H]2[C@]2(O)O[C@](NC(=O)C3C=C4c5cccc6[nH]c(Br)c(c56)C[C@H]4N(C)C3)(C(C)C)C(=O)N12` (stereo partly specified), “inactive”. Under `O=C1N/C(=N\N=C\c2ccccn2)SC1Cc1cccc(SC(F)F)c1` (stereo unspecified) stands “inactive”. With `CCc1ccc(CCOc2ccc(CC3SC(=O)NC3=O)cc2)nc1` (stereo unspecified) the entry was “inactive”; with `FC(F)(F)c1ccc(N2CCOCC2)c(Nc2nc3ccccc3n3cnnc23)c1`, “inactive”; with `CCCCN(CCCC)c1nc(-c2ccncc2)nc2ccccc12`, “inactive”. With `CSc1cc(-c2ccncc2)nc(-c2ccc(Cl)cc2)c1`, the molecule was called inactive. Under `O/N=C/c1ccc2ccccc2c1` stands “inactive”; under `Cc1ccc2c(c1)C(c1ccc(N3CCOCC3)cc1)=NNC(c1cccs1)=N2`, “inactive”; under `CCc1ccc(/C=C/C(=O)c2cc(Br)ccc(=O)c2O)cc1`, “inactive”. Under `Cc1ccccc1-n1c(O)c(C=Nc2ccc3c(c2)OCO3)c(=O)[nH]c1=O` stands “inactive”; under `C=CCc1c(C)nc2ccc(C(=O)OCC)cc2c1Cl`, “inactive”; under `CCn1c(SCC(=O)Nc2ccc3c(c2)oc2ccccc23)nnc1-c1ccc(N)cc1`, “inactive”.
